# High-throughput results: PubChem, National Center for Advancing Translational Sciences (NCATS)
# TDP1 inh = qHTS Assay for Inhibitors of Tyrosyl-DNA Phosphodiesterase (TDP1) | recombinant TDP1, AlphaScreen DNA substrate cleavage | Potency, µM (titrated, usually from 130 µM), without a hit: at the highest dose activity change, negative = inhibition, most hits filed as inhibitors | 350,000 tested, 0.28% active; note: % is set by controls: 0 for no effect and ±100 for the full control effect; nearly all actives have a fitted effect of over 40% in size
#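 Tdp1 1 nM final; 15 min RT w/ cpd; substrate 15 nM, 5 min; beads 10 ug/ml, 10 min; AlphaScreen read. Neg ctrl: no enzyme.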
# DT40 TDP1 CPT = qHTS for Inhibitors of human tyrosyl-DNA phosphodiesterase 1 (TDP1): qHTS in cells in presence of CPT | chicken DT40 Tdp1-/-;hTDP1 cells + 20 nM CPT, ATP luminescence, 48 h | 420,000 tested, 12% active | Potency, µM (highest dose often 46.2 µM), inactives show top-dose activity change, negative = growth inhibition, most hits filed as inhibitors | AID 686979, 2013; note: % is set by controls: 0 for no effect and ±100 for the full control effect; nearly all actives have a fitted effect of over 55% in size
#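 Chicken DT40 Tdp1-/- cells stably complemented with human TDP1 were seeded at 400 cells/well in medium containing 20 nM camptothecin, exposed to pin-transferred compounds, and grown at 37 °C for at least 48 hr. Viability was read as ATP luminescence.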
# DT40 TDP1 no CPT = qHTS for Inhibitors of human tyrosyl-DNA phosphodiesterase 1 (TDP1): qHTS in cells in absence of CPT | DT40 Tdp1-/- hTDP1 cells, no CPT, ATP luminescence, 48 h | 420,000 tested, 15% active | Potency, µM (highest dose often 46.2 µM), inactives show top-dose activity change, negative = growth inhibition, actives largely listed as inhibitors; note: % is set by controls: 0 for no effect and ±100 for the full control effect; nearly all actives have a fitted effect of over 55% in size
#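 Growth kinetics read by CellTiter-Glo luminescence after ≥48 hr at 37 °C. Cells: DT40 Tdp1-/- stably carrying human TDP1, 400 per well, compound exposure in the absence of CPT (DMSO vehicle).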
# VDR inh = Inhibitors of the vitamin D receptor (VDR): qHTS. VDR-SRC2-3 peptide fluorescence polarization, 2 h. 400,000 tested, 0.93% active. Potency, µM, for the others: max response, negative = inhibition, most hits filed as inhibitors. AID 504847, 2011. Vitamin D3 receptor (Homo sapiens), P11473; note: % is set by controls: 0 for no effect and ±100 for the full control effect
#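 FP read-out; VDR + SRC2-3 coactivator peptide; 23 nl compound by pintool; 2 h RT incubation; reagents held at 4 deg C, protected from light.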
# KAT2A inh = qHTS Assay for Inhibitors of GCN5L2; GCN5L2 HAT assay, ThioGlo1 CoA-SH fluorescence; Histone acetyltransferase KAT2A (Homo sapiens), Q92830; Potency, µM (titrated, usually from 58.9 µM), inactives show top-dose activity change, negative = inhibition, usual class: inhibitors; 390,000 tested, 0.21% active; note: % is set by controls: 0 for no effect and ±100 for the full control effect
# Target sequence (Q92830 whole entry, looked up): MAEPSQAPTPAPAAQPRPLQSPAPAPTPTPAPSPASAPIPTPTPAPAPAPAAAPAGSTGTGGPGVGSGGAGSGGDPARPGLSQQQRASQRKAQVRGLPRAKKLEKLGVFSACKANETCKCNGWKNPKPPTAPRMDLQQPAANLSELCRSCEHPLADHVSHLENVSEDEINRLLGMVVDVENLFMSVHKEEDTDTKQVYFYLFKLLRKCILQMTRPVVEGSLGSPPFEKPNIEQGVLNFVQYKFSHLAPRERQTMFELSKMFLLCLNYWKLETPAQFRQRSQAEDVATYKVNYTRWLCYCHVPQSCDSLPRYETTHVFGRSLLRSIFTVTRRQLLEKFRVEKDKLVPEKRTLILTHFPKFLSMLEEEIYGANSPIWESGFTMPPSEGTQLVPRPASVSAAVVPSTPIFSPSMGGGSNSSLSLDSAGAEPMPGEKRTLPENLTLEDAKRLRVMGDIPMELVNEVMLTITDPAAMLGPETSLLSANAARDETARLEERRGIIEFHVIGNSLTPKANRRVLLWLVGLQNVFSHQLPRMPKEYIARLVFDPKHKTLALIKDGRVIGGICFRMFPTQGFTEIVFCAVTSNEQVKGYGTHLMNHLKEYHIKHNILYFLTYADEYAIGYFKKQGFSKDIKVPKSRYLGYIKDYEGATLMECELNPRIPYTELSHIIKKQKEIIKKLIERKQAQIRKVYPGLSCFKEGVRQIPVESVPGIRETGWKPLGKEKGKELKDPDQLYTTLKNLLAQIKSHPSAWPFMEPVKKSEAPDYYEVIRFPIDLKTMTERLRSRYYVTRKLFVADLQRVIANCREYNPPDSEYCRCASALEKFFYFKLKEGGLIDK
#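 GCN5L2 (20nM final) in 50mM HEPES, 0.1mM EDTA pH 7.5, 0.01% Tween-20 was preincubated 15 min at room temperature with compound, then given ThioGlo1 (50uM), H3(1-25) peptide (75uM) and acetyl-CoA (70uM); CoA-thiol fluorescence (Ex340/Em540) was read at 0 and 20 min.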
# PLK1 PBD inh = qHTS for Inhibitors of PLK1-PDB (polo-like kinase 1 - polo-box domain): Primary Screen. Plk1 PBD binding of FITC phosphopeptide, fluorescence polarization. Potency, µM, inactives show max response, negative = inhibition, most hits filed as inhibitors. 360,000 tested, 2.8% active. AID 720504, 2013; note: series mostly up to about 57 µM; % is set by controls: 0 for no effect and ±100 for the full control effect; nearly all actives have a fitted effect of over 65% in size
# VDR inh confirm = qHTS for Inhibitors of the vitamin D receptor (VDR): Hit Validation in Primary Screen. Potency, µM, usual class: inhibitors. 840 tested, 89% active. AID 602199, 2012. shares compounds with VDR inh. VDR-coactivator inhibition assay, qHTS confirmation
# VDR FP = qHTS for Inhibitors of the vitamin D receptor (VDR): Hit Validation using a Fluorescein Assay. shares compounds with VDR inh. VDR-coactivator binding, fluorescein fluorescence polarization. Potency, µM (top dose mostly 57.1 µM), inactives show at the top dose activity change, negative = inhibition, actives largely listed as inhibitors. 840 tested, 48% active
# VDR bla = qHTS for Inhibitors of the vitamin D receptor (VDR): Hit Validation using a Beta-Lactamase Assay; shares compounds with VDR inh; VDR beta-lactamase reporter cells, FRET ratio; cells co-treated with VDR agonist LG190178; Potency, µM (doses to about 46.1 µM), without a hit: top-dose activity change, negative = inhibition, usual class: inhibitors; 840 tested, 23% active; AID 602202, 2012; note: % is set by controls: 0 for no effect and ±100 for the full control effect
# VDR viability = qHTS for Inhibitors of the vitamin D receptor (VDR): Hit Validation using a Cytotoxicity Assay; 840 tested, 18% active; AID 602204, 2012; Potency, µM (series often up to 48.3 µM), inactives show top-dose activity change, negative = cytotoxicity, most hits filed as cytotoxic; cytotoxicity counter-screen, cell viability, qHTS; shares compounds with VDR inh;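 note: plate controls were DMSO for no effect and high-concentration cycloheximide for full effect; nearly all actives have a fitted effect of over 75% in size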
# * marks the source's active call; other numbers are inactive results; ? = inconclusive; . = not tested or not shown. The list is not random: actives were taken first. Their share in the collection is about 18%. Calls come from the whole dose curve; as a rule, active = well fitted curve in the direction sought with a large enough effect; inconclusive = small, poorly fitted or top-dose-only effect, or another doubt; inactive = no such curve, though single readings can be large; an effect the other way counts as inactive or inconclusive. Potency is the fitted concentration of half-maximal effect.
SMILES,TDP1 inh,DT40 TDP1 CPT,DT40 TDP1 no CPT,VDR inh,KAT2A inh,PLK1 PBD inh,VDR inh confirm,VDR FP,VDR bla,VDR viability
CCOc1cc(/C=C2/C(=O)ON=C2C)cc(Br)c1O,.,?,?,56µM*,-7%,5%,9.5*,233%,33%,11%
COc1cc(/C=C2\C(=O)ON=C2c2ccccc2)cc(Cl)c1O,3%,16µM*,18µM*,45µM*,-9%,?,5.3*,199%,?,-28%
COc1cc(/C=C2\C(=O)ON=C2c2ccccc2)cc(Br)c1O,.,6.5µM*,10µM*,25µM*,4%,?,3.8*,175%,?,-21%
O=C1OC2(c3ccccc31)c1ccccc1-c1ccccc12,.,-13%,?,-1%,.,-4%,.,.,.,.
COc1cccc2sc(NN)nc12,9%,?,?,?,-6%,-16%,.,.,.,.
Cc1ccc2nc(Nc3cccc(C(F)(F)F)c3)c3nnnn3c2c1,0%,?,?,13%,-2%,.,.,.,.,.
Cc1ccc2oc(=O)c(/C=C(\O)c3ccco3)nc2c1,0%,3%,-24%,4%,-25%,2%,.,.,.,.
C#CCOc1ccc(/C=C2/C(=O)ON=C2C)cc1Br,.,23µM*,26µM*,40µM*,-5%,1.7µM*,11*,?,?,-15%
O=C(O)CC1(CC(=O)Nc2ccc3c(c2)C(=O)OC3)CCCCC1,5%,0%,-7%,-26%,-1%,7%,.,.,.,.
O=C1ON=C(c2ccccc2)/C1=C/c1ccccc1,.,0%,-33%,45µM*,-11%,5.3µM*,19*,6.3µM*,27%,-15%
COc1ccc(C(=O)NCCn2cc(SCC(=O)Nc3ccc(F)cc3)c3ccccc32)cc1,2%,?,?,14%,-7%,.,.,.,.,.
